Assay results as given in PubChem BioAssay (Tox21).
Records with an inconclusive call do not appear. Active and inactive are the calls of the source. Unless noted, calls come from the whole dose curve.

Key:
[1] = Nuclear factor erythroid 2-related factor 2/antioxidant responsive element (Nrf2/ARE) small molecule agonists: qHTS cell viability counter screen in human keratinocytes (AID 1919968; active = well fitted curve in the direction sought with a large enough effect in the repeat runs; an effect the other way counts as inactive or inconclusive; note: nearly all actives have a fitted effect of over 55% in size; note: potency is the fitted concentration of half-maximal effect)
Procedure, shortened: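 Parallel cytotoxicity read: KeratinoSens HaCaT cells, compound treatment 23 h, viability by CellTiter-Fluor fluorescence 1 h post-reagent.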

[2] = Nuclear factor erythroid 2-related factor 2/antioxidant responsive element (Nrf2/ARE) small molecule agonists: luciferase reporter gene qHTS assay in human keratinocytes (AID 1919969); note: nearly all actives have a fitted effect of over 35% in size; note: potency is the fitted concentration of half-maximal effect
[3] = biological target: Gonadotropin-releasing hormone receptor (Homo sapiens) (UniProt P30968); test: Human gonadotropin-releasing hormone receptor (GnRHR) small molecule agonists, calcium flux assay in GnRHR-HEK293 cells (AID 1920063); note: nearly all actives have a fitted effect of over 35% in size; note: potency is the fitted concentration of half-maximal effect
Sequence of Gonadotropin-releasing hormone receptor (Homo sapiens) (P30968 whole entry, looked up): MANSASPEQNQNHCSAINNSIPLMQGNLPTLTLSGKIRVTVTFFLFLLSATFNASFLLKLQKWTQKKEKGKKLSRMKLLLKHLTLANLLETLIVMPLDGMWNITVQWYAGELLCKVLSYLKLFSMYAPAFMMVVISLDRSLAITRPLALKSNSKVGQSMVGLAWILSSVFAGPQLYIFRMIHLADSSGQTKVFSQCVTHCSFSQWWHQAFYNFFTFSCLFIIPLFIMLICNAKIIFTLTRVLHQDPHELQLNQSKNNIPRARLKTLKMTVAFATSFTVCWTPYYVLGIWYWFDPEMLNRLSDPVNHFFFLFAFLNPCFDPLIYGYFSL
Procedure, shortened: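 Calcium flux, agonist mode, human GnRHR stably integrated in HEK293; dye 1 h at 37 C before compound; Ex/Em=480/540 kinetic read, 3 min; 15 concentrations, triplicate.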

[4] = biological target: KiSS-1 receptor (Homo sapiens) (UniProt Q969F8); test: Human kisspeptin (KISS1R) small molecule agonists, calcium flux assay in KISS1R-HEK293 cells (AID 1920064; active = well fitted curve in the direction sought with a large enough effect in the repeat runs; an effect the other way counts as inactive or inconclusive; note: potency is the fitted concentration of half-maximal effect)
Sequence of KiSS-1 receptor (Homo sapiens) (Q969F8 whole entry, looked up): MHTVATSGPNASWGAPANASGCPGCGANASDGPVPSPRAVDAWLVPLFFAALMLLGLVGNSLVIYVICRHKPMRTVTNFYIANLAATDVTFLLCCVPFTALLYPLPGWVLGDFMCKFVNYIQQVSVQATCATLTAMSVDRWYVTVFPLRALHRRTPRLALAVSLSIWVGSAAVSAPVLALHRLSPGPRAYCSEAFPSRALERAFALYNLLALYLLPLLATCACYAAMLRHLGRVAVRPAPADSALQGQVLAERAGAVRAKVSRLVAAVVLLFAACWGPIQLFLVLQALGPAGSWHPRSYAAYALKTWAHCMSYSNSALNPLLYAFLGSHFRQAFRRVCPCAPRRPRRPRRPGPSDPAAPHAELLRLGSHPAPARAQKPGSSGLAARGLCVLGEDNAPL
Procedure, shortened: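 Triplicate 15-concentration series were applied to dye-loaded human KISS1R HEK293 cells, and agonist-evoked calcium fluorescence was captured for 3 min.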

[5] = G protein-coupled receptor (GPCR) small molecule agonists, calcium flux assay: HEK293 wild type cell line counter screen (AID 1920065); note: potency is the fitted concentration of half-maximal effect
Procedure, shortened: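 Non-specific calcium responders were flagged by adding DMSO-dissolved compounds to dye-loaded cells and reading 480/540 nm fluorescence each second for 3 min; ATP served as positive control.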

[6] = p53 small molecule agonists, cell-based qHTS assay with rat liver microsomes (AID 1963578); note: potency is the fitted concentration of half-maximal effect
Procedure, shortened: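 With rat liver microsomes and NADPH present (0.5 mg/mL final each), p53RE-bla cells are treated with compound for 16 h at 37 C. LiveBLAzer detection mixture is then applied for 2 h at room temperature in the dark.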

[7] = p53 small molecule agonists, cell-based qHTS assay with rat liver microsomes: qHTS cell viability counter screen (AID 1963580); note: nearly all actives have a fitted effect of over 45% in size
Procedure, shortened: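 Counter screen for cytotoxicity under metabolic activation: rat liver microsomes and NADPH, 0.5 mg/mL final each, added with compounds to p53RE-bla HCT-116 cells; 16 h at 37 C, then ATP luminescence read.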

[8] = p53 small molecule agonists, cell-based qHTS assay: qHTS cell viability counter screen (AID 1963581); note: nearly all actives have a fitted effect of over 45% in size
Procedure, shortened: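 Multiplexed with the reporter read, a CellTiter-Glo step (30 min, room temperature) gauges ATP-based viability of HCT-116 p53RE-bla cells after 16 h compound incubation at 37 C.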

[9] = p53 small molecule agonists, cell-based qHTS assay (AID 1963582; active = well fitted activation curve with a large enough effect in the signal ratio in the repeat runs, not every such curve was filed as active; the % refers to the signal ratio)
Procedure, shortened: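 Beta-lactamase reporter cells (p53RE-bla) treated with compounds for 16 h at 37 C; FRET substrate, 2 h, room temperature; fluorescence intensity.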

[10] = biological target: 5-hydroxytryptamine receptor 2A (Homo sapiens) (UniProt P28223); test: 5-hydroxytryptamine receptor 2A (HTR2A) small molecule antagonists, cell-based qHTS assay (AID 1963586); note: nearly all actives have a fitted effect of over 45% in size; note: potency is the fitted concentration of half-maximal effect
Sequence of 5-hydroxytryptamine receptor 2A (Homo sapiens) (P28223 whole entry, looked up): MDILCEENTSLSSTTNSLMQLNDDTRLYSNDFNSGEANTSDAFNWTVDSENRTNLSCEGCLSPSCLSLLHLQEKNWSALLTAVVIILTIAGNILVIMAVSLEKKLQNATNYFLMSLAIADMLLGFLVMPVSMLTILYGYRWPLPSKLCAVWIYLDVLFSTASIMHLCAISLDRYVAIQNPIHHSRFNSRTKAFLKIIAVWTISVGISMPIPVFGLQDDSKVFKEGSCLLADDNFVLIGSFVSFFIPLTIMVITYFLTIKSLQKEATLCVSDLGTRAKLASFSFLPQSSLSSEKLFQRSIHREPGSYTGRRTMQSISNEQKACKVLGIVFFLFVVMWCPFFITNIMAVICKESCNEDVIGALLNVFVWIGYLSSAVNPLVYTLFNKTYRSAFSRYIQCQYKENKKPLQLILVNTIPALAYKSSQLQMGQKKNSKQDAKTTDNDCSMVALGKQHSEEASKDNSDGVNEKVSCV
Procedure, shortened: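 CHO cells stably expressing human HTR2A were plated for 18 h at 37 C, then loaded with calcium dye for 1 h. Compounds were preincubated 5 min at room temperature before DOI (4 nM solution) was added. Kinetic fluorescence was read for 3 min.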

[11] = biological target: 5-hydroxytryptamine receptor 2A (Homo sapiens) (UniProt P28223); test: 5-hydroxytryptamine receptor 2A (HTR2A) small molecule agonists, cell-based qHTS assay (AID 1963587); note: nearly all actives have a fitted effect of over 30% in size; note: potency is the fitted concentration of half-maximal effect
Procedure, shortened: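 HTR2A-CHO cells, plated 18 h at 37 C/5% CO2, dye-loaded 1 h at 37 C; compounds in DMSO added by pin tool (agonist mode). Intracellular calcium flux read as kinetic fluorescence on FDSS over 2 min at 1 s intervals.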

[12] = biological target: Muscarinic acetylcholine receptor M1 (Homo sapiens) (UniProt P11229); test: Cholinergic receptor muscarinic 1 (CHRM1) small molecule antagonists, cell-based qHTS assay (AID 1963588); note: nearly all actives have a fitted effect of over 40% in size; note: potency is the fitted concentration of half-maximal effect
Sequence of Muscarinic acetylcholine receptor M1 (Homo sapiens) (P11229 whole entry, looked up): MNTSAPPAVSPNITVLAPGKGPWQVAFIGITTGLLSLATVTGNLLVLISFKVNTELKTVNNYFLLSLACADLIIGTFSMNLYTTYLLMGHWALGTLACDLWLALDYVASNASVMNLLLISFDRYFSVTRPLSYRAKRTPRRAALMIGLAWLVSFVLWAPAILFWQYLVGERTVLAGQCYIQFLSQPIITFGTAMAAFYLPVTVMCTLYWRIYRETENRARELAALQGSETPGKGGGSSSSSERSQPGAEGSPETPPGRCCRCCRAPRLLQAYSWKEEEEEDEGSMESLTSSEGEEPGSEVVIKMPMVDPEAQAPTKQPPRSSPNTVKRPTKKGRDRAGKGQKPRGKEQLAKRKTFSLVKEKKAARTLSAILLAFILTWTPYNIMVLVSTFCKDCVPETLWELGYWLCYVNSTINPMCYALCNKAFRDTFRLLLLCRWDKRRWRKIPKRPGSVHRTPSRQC
Procedure, shortened: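 Compounds were tested at 15 concentrations in three independent runs. Dye-loaded CHRM1-CHO cells were exposed 5 min at room temperature before stimulation by acetylcholine added at 50nM. Intracellular calcium was read kinetically on FDSS for 3 min.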

[13] = biological target: Muscarinic acetylcholine receptor M1 (Homo sapiens) (UniProt P11229); test: Cholinergic receptor muscarinic 1 (CHRM1) small molecule agonists, cell-based qHTS assay (AID 1963589); note: nearly all actives have a fitted effect of over 35% in size; note: potency is the fitted concentration of half-maximal effect
Procedure, shortened: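 qHTS, 15-point titration, 3 independent runs: compounds pin-transferred onto dye-loaded CHRM1-CHO cells (human M1), calcium fluorescence followed every second to detect agonism.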

[14] = cAMP Responsive Elements (CRE) small molecule agonists, cell-based qHTS assay (AID 1963590)
Procedure, shortened: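 Quantitative HTS for CRE agonists: HEK 293T CRE-bla cells, overnight plating, 3 h compound incubation at 37 C/5% CO2, then 2 h room-temperature LiveBLAzer B/G FRET substrate loading.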

[15] = cAMP Responsive Elements (CRE) small molecule antagonists, cell-based qHTS assay (AID 1963591; active = well fitted inhibition curve with a large enough effect in the signal ratio in the repeat runs, not every such curve was filed as active; the % refers to the signal ratio)
Procedure, shortened: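 Fluorescence intensity from cleaved LiveBLAzer B/G substrate (2 h, room temperature) quantified CRE-bla activity in HEK 293T cells exposed 3 h to compound with 0.25 uM final NKH477.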

[16] = biological target: Beta-2 adrenergic receptor (Homo sapiens) (UniProt P07550); test: Adrenergic beta2 receptor (ADRB2) small molecule antagonists, cell-based qHTS assay (AID 1963592); note: series mostly up to about 92 µM; nearly all actives have a fitted effect of over 50% in size
Sequence of Beta-2 adrenergic receptor (Homo sapiens) (P07550 whole entry, looked up): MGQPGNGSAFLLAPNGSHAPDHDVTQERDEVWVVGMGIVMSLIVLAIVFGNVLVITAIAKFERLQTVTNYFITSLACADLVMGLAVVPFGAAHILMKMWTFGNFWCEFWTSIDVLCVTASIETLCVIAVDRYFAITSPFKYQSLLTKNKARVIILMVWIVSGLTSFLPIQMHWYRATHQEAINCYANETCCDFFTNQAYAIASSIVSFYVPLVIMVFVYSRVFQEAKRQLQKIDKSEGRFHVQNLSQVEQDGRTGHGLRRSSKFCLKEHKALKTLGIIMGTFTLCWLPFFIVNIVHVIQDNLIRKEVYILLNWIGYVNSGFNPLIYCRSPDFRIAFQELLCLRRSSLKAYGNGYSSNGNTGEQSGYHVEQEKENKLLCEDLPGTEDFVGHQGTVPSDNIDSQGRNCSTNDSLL
Procedure, shortened: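 Assay format: CHO-ADRB2 cells, 18-20hr seeding at 37C/5% CO2, then compound plus 1nM isoproterenol agonist mix for 0.5hr RT. Homogeneous time-resolved fluorescence cAMP detection after 1hr, expressed as 665/615 nm ratio.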

[17] = biological target: Beta-2 adrenergic receptor (Homo sapiens) (UniProt P07550); test: Adrenergic beta2 receptor (ADRB2) small molecule agonists, cell-based qHTS assay (AID 1963593);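 note: CHO cells stably overexpressing human ADRB2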
Procedure, shortened: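 CHO cells stably over-expressing ADRB2 were plated overnight at 37C, then dosed with compounds plus a stimulation mix containing 100uM IBMX and 25uM Ro-20-1724 for 0.5hr at room temperature. cAMP was measured by HTRF competition, 1hr.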

[18] = biological target: D(2) dopamine receptor (Homo sapiens) (UniProt P14416); test: Dopamine D2 receptor (DRD2) small molecule agonists, cell-based qHTS assay (AID 1963594); note: nearly all actives have a fitted effect of over 35% in size
Sequence of D(2) dopamine receptor (Homo sapiens) (P14416 whole entry, looked up): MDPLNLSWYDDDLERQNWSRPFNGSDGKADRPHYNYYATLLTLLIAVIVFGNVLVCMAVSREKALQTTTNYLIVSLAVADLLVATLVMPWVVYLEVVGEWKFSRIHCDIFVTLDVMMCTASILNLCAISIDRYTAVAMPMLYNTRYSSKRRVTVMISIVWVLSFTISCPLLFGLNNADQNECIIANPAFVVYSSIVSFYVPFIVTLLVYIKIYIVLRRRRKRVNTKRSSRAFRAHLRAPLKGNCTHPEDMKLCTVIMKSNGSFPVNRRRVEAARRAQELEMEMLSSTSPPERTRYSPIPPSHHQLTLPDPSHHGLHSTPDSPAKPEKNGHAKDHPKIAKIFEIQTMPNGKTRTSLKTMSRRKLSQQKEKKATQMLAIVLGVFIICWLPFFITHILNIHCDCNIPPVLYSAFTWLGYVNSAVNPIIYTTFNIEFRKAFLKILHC
Procedure, shortened: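 HEK293 cells stably expressing DRD2 were cultured 24 h at 37 C, then given Ro20-1724 (0.1 mM final) and compounds for 10 min at room temperature. NKH477 (200nM) was then added for 30 min. cAMP was read by HTRF.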

[19] = biological target: D(2) dopamine receptor (Homo sapiens) (UniProt P14416); test: Dopamine D2 receptor (DRD2) small molecule antagonists, cell-based qHTS assay (AID 1963595; active = well fitted inhibition curve with a large enough effect in the signal ratio in the repeat runs, with a control signal flat; the % refers to the signal ratio; note: potency is the fitted concentration of half-maximal effect)
Procedure, shortened: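 HEK293 cells stably expressing DRD2 were preincubated with 0.1 mM Ro20-1724, then with compound for 10 min at room temperature. Cells were stimulated with 200 nM NKH477 plus 12 nM quinpirole for 30 min, and cAMP was read by HTRF.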

[20] = p53 small molecule agonists, cell-based qHTS assay with human liver microsomes: qHTS cell viability counter screen (AID 1963579); note: nearly all actives have a fitted effect of over 45% in size; note: potency is the fitted concentration of half-maximal effect
Procedure, shortened: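 In this multiplexed counter screen, the reporter plates were subsequently treated with CellTiter-Glo so that cell viability, reflected by luminescence, could be recorded for p53RE-bla cells dosed 16 h with compounds under microsomal activation (HLM and NADPH).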

Measured: Potency

C=CCC1(C(C)CC)C(=O)NC(=O)NC1=O (centres undefined)
not listed: [20]
inactive: all other assays above

O=C(CCCCl)c1ccc(F)cc1
not listed: [10] | [17]
inactive: all other assays above

Cc1cc(C(C)(C)c2ccc(O)c(C)c2)ccc1O
active: [1] 58.2 µM | [10] 35.7 µM | [11] 52.3 µM
not listed: [9] | [14] | [15] | [17] | [20]
inactive: all other assays above

c1ccc2cc3c(cc2c1)-c1cccc2cccc-3c12
active: [6] 18 µM
not listed: [9] | [10] | [11] | [14] | [15] | [16] | [18]
inactive: all other assays above

O=C1OC(c2ccc(O)c(S(=O)(=O)O)c2)(c2ccc(O)c(S(=O)(=O)O)c2)c2c(Br)c(Br)c(Br)c(Br)c21
active: [2] 8.41 µM
not listed: [12] | [17]
inactive: all other assays above

O=CCCl
not listed: [10]
inactive: all other assays above

CN(C)S(=O)(=O)N(SC(F)(Cl)Cl)c1ccccc1
inactive: [6] | [8] | [9] | [10]
active: [1] 13.7 µM | [2] 4.86 µM | [3] 38.9 µM | [4] 54.9 µM | [5] 38.9 µM | [13] 43.6 µM | [19] 5.45 µM

CNC(=O)O/N=C(/CSC)C(C)(C)C
not listed: [6]
inactive: all other assays above

CCOP(=S)(OCC)SCSP(=S)(OCC)OCC
active: [2] 68.6 µM
not listed: [6] | [10] | [11] | [12] | [14]
inactive: all other assays above

COP(=S)(OC)Oc1ccc(S(N)(=O)=O)cc1
not listed: [6] | [11] | [17] | [19]
inactive: all other assays above

CN(C1CCCCC1)C1CCCCC1
not listed: [6] | [9] | [17]
inactive: all other assays above

C/C=C/C=O
active: [2] 58.4 µM
not listed: [6] | [9] | [17]
inactive: all other assays above

NNCc1ccccc1
not listed: [6] | [9] | [17]
inactive: all other assays above

ClCc1ccccc1Cl
not listed: [6] | [9] | [18]
inactive: all other assays above

CNC(=O)Oc1cccc(N=CN(C)C)c1
not listed: [6] | [10] | [12]
inactive: all other assays above

Nc1ccc(Sc2ccc(N)cc2)cc1
active: [2] 68.6 µM
not listed: [6] | [9] | [14] | [16] | [17] | [18] | [19]
inactive: all other assays above

CNC(=O)Oc1cc(C)cc(C(C)C)c1
not listed: [6] | [9] | [17]
inactive: all other assays above

CN(C)C1CCCCC1
not listed: [6] | [9] | [17] | [19]
inactive: all other assays above

CC[C@H](O)C(C[C@H](C)N(C)C)(c1ccccc1)c1ccccc1
active: [12] 34.1 µM
not listed: [6] | [9]
inactive: all other assays above

CC(C)(C)c1ccc(CCOc2ncnc3ccccc23)cc1
not listed: [6] | [9] | [17]
inactive: all other assays above

NNCCO
not listed: [6] | [9]
inactive: all other assays above

C=CCc1ccc(OC(=O)Cc2ccccc2)c(OC)c1
not listed: [6] | [15] | [16] | [17]
inactive: all other assays above

Cc1cccc(C)c1NC1=NCCCS1
not listed: [6] | [9] | [17] | [19]
inactive: all other assays above

CCOC(=O)Cc1ccccc1
not listed: [6] | [9] | [15] | [17]
inactive: all other assays above

C[C@]12CC[C@@H]3c4ccc(OC(=O)N(CCCl)CCCl)cc4CC[C@H]3[C@@H]1CC[C@@H]2O
not listed: [6] | [9]
inactive: all other assays above

NC(=O)C(Cl)(Cl)Cl
not listed: [6] | [9]
inactive: all other assays above

CCOP(=S)(OCC)Oc1ccc(Cl)cc1Cl
active: [20] 45.8 µM
not listed: [6] | [11]
inactive: all other assays above

O=C(O)c1c(Cl)ccc2cc(Cl)cnc12
not listed: [6] | [9] | [18]
inactive: all other assays above

CNC(=O)Oc1cc(C)c(N(C)C)c(C)c1
not listed: [6] | [17]
inactive: all other assays above

[O-][Cl+3]([O-])([O-])O
not listed: [6] | [9]
inactive: all other assays above

O=C(O)[C@H](O)[C@@H](O)C(=O)O
not listed: [6] | [9]
inactive: all other assays above

CC(C)=CC1C(C(=O)OC(C#N)c2cccc(Oc3ccccc3)c2)C1(C)C (centres undefined)
not listed: [6] | [9] | [15] | [17]
inactive: all other assays above

CCCCOP(=O)(O)OCCCC
not listed: [6] | [9]
inactive: all other assays above
